Laboratory results from PubChem BioAssay.

The molecules below were run against Follistatin (Homo sapiens) (UniProt P19883) (assay: follistatin binders on small-molecule microarrays, primary screen, biochemical, small-molecule microarray, 635/667 nm fluorescence (AID 1132)). Settings: FST binding, 635 nm fluorescence, higher = more signal.
Sequence of Follistatin (Homo sapiens) (P19883 whole entry, looked up): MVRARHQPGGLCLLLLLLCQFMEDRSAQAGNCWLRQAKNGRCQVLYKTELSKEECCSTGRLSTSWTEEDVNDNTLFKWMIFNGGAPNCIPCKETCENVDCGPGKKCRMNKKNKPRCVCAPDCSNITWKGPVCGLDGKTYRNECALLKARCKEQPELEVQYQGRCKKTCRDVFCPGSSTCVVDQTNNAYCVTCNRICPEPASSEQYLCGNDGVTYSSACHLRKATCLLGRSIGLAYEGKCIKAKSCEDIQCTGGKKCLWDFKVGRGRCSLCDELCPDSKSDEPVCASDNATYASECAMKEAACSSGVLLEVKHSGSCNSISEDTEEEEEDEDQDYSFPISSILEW
Work on C=CC[C@@H]1C=C[C@H](ON=C2c3cc(OC)ccc3O[C@H](c3cccc(OC)c3)[C@H]2O)[C@@H](CO)O1 yielded a composite z-score of -0.0389. With COCCOC(=O)N1C(=O)[C@@]2(c3cc(C#CCNC(N)=O)ccc31)[C@H](c1ccc(O)cc1)N1[C@H](c3ccccc3)[C@H](c3ccccc3)OC(=O)[C@H]1[C@@H]2C(=O)N1CCCCCCC1 the composite z-score was 1.3. CC(C)(C)N1C(=O)[C@H]2[C@H]3[C@H](O)[C@H](O)CC(=NOCc4ccccc4)[C@@H]3CC[C@H]2C1=O showed a composite z-score of 0.785. O=C1C[C@]2(c3ccc([N+](=O)[O-])cc3)C(=O)N(CCN3CCOCC3)c3cc(CO)ccc3[C@H]2N1CC12CC3CC(CC(C3)C1)C2 showed a composite z-score of -0.377. Work on CC[C@@H](c1ccccc1)n1c(=O)n2n(c1=O)[C@H]1[C@H](O)[C@@H]3O[C@@H]3C(=NOCC(C)C)[C@H]1CC2 yielded a composite z-score of 0.38. Work on O=C1[C@H]2[C@H]3[C@H](O)[C@H](O)CC(=NO[C@@H]4O[C@H](CO)[C@@H](O)[C@H](O)[C@H]4O)[C@@H]3CC[C@H]2C(=O)N1Cc1ccc2c(c1)OCO2 yielded a composite z-score of 0.449. CC(C)=C1C(=O)C(c2ccccc2)=C2CN3C(=O)N(CCc4ccccc4)C(=O)[C@]3(Cc3ccc(F)cc3)[C@H]21 showed a composite z-score of -0.968. With CO[C@@H]1COC(=O)CCC[C@@H](C)[C@H](OC)COC(=O)[C@H](Cc2ccccc2)NC(=O)CC=C[C@H]1C the composite z-score was 1.29. Cc1ccc(F)cc1S(=O)(=O)N[C@@H]1CCN(Cc2ccc(CC(C)C)cc2)C1 was tested, and the composite z-score was 0.111. CC(C)[Si]1(C(C)C)O[C@@H](c2ccccc2)c2cc(C3CC3)nc(-c3ccccc3)c21 gave a composite z-score of -0.165. COC(=O)[C@@]1(Cc2ccc(F)cc2)[C@H]2c3cc(C(=O)N(C)C)n(Cc4ccc(OC)c(OC)c4)c3C[C@H]2CN1C(=O)c1ccccc1 showed a composite z-score of -0.405. In the case of CCOC(=O)CCN1C(=O)[C@H]2[C@H]3[C@H](O)C=CC(=O)[C@@H]3CC[C@H]2C1=O, the composite z-score is reported as 0.488. Work on C[C@H](c1ccccc1)N1C(=O)[C@H]2[C@@H]3C(=CC[C@H]2C1=O)C(=O)[C@H]1O[C@H]1[C@H]3O yielded a composite z-score of 0.642. CS(=O)(=O)CCOC(=O)C1=CC(CCCO)=CC(c2cccs2)N(Cc2cccc(OC(F)(F)F)c2)C=C1C(=O)OCCS(C)(=O)=O (stereo unspecified) showed a composite z-score of 0.243. With O=C1[C@H]2[C@H]3[C@H](O)[C@H](O)CC(=NO[C@@H]4O[C@H](CO)[C@@H](O)[C@H](O)[C@H]4O)[C@H]3CC[C@H]2C(=O)N1Cc1ccc2c(c1)OCO2 the composite z-score was -0.164. With Cc1cc2c(nc1C)CCCN2CC(C)ON=C1[C@H]2CCn3c(=O)n(-c4ccccc4)c(=O)n3[C@H]2[C@H](O)[C@@H]2O[C@H]12 (stereo partly specified) the composite z-score was 0.687. Work on Cc1cc(C)c(-c2cc([C@H](C)ON=C3[C@H]4CCn5c(=O)n(-c6ccccc6)c(=O)n5[C@H]4[C@H](O)[C@@H]4O[C@H]34)on2)c(C)c1 yielded a composite z-score of 0.692. COc1ccc([Si](C)(C)[C@@H]2[C@@H](CCO)O[C@]3(C(=O)N(Cc4ccc(NC(C)=O)cc4)c4ccccc43)[C@H]2C)cc1 was tested, and the composite z-score was 1.07. Work on c1ccc(C2NCCc3c2[nH]c2ccccc32)cc1 (stereo unspecified) yielded a composite z-score of 0.236. Work on CC(=O)C[C@H](O)[C@@H](NC(=O)OC(C)(C)C)C(C)C yielded a composite z-score of -0.118. CO[C@H]1O[C@H](CO)[C@@H](OC(=O)Nc2ccc(C#N)cc2)[C@H](OC(=O)c2cc3ccccc3[nH]2)[C@H]1OC(=O)c1cc2ccccc2[nH]1 gave a composite z-score of 0.491. CO[C@@H]1COC(=O)[C@@H]2CCCN2C(=O)[C@@H](C)COC(=O)[C@H](COCc2ccccc2)NC(=O)CC=C[C@H]1C was tested, and the composite z-score was 0.421. COc1ccc(O[C@H]2C=C[C@@H](c3ccccc3)O[C@@H]2COC(=O)CCC(C)=NO[C@H](C)c2cn([C@@H]3COC[C@H]3O)nn2)cc1 was tested, and the composite z-score was 0.368. With CC(CCC(=O)OC[C@H]1O[C@H](C#Cc2ccccc2)C=C[C@@H]1Oc1ccc(C)cc1)=NO[C@@H](C)c1cn([C@H](CO)Cc2ccccc2)nn1 the composite z-score was 0.335. CO[C@H]1COC(=O)[C@H](C)COC(=O)CC=C[C@@H](C)[C@H](OC)COC(=O)CC=C[C@@H]1C showed a composite z-score of 1.16. For CCc1cccc(NC(=O)O[C@H]2[C@H](OC(=O)Nc3ccc4c(c3)OCO4)[C@@H](OC(=O)Nc3ccc4c(c3)OCO4)[C@@H](OC)O[C@@H]2CO)c1, the composite z-score was 1.03. Molecule CCOC(=O)C[C@H]1[C@H](OC(=O)c2cc3ccccc3oc2=O)[C@@H](NC(=O)c2ccc3ccccc3n2)c2cc(OCCCO)ccc2N1C(=O)c1ccccc1 has a composite z-score of 1.14. Molecule CCN1C(=O)[C@H]2[C@H]3[C@H](O)[C@H](O)CC(=NOCC=C(C)CCC=C(C)C)[C@H]3CC[C@H]2C1=O has a composite z-score of 1.26. Molecule O=C1[C@H]2[C@H]3[C@H](O)[C@H](O)CC(=NOCc4ccccc4)[C@@H]3CC[C@H]2C(=O)N1C1CCCCC1 has a composite z-score of 0.207. Work on CC(C)=CCCC(C)=CCON=C1[C@H]2CCn3c(=O)n(Cc4cc5c(cc4Cl)OCO5)c(=O)n3[C@H]2[C@H](O)[C@@H]2O[C@H]12 yielded a composite z-score of 0.908. CCCNC(=O)OC[C@H]1O[C@H](CCON=C[C@@H](OC)[C@H](C)C=CCC(=O)OC)C=C[C@@H]1Oc1ccc(OC)cc1 gave a composite z-score of 0.0998. COC(=O)[C@H](C)NC(=O)[C@@H](C)CO gave a composite z-score of 0.252. C=CCOC(=O)[C@H]1[C@@H]2C(=O)O[C@@H](c3ccccc3)[C@@H](c3ccccc3)N2[C@@H](c2ccc(OCCOC(=O)[C@H]3C[C@H]4C(=O)N5CCC[C@H]5C(=O)N4[C@H]3c3cccc(OCCO)c3)cc2)[C@]12C(=O)Nc1ccc(I)cc12 showed a composite z-score of 1.46. CCCCC(=C=CC[C@H](O)c1ccccc1OCCO)C[C@H](O)COCc1ccccc1 gave a composite z-score of 0.103. COc1ccc(-c2ccc3c(n2)CCCN3CC(O)CN2CCCc3nc(C)c(C)cc32)cc1 (stereo unspecified) gave a composite z-score of 1. With C[C@H]1Cc2c(-c3ccccc3)nc3c(c2CO1)CN(CCOc1ccccc1)CC3 the composite z-score was 1.09.
